In all, about 350,000 compounds went through this assay and about 7,000 (2%) were called active. Rule as the data show it: active = activation above about 40%; inconclusive = no clear call, values can overlap the other calls; inactive = below that. The list comes from a sample in which actives are over-represented; it also holds similar structures and randomly drawn compounds.
assay: raisers of Bmi1 knock-in reporter signal – mouse ES cells, Bmi1 luciferase knock-in, single point, esBAF inhibitor project, primary screen (AID 602393); conditions: 24 h, at 12.5 µM, stronger effect = higher value, 100% = twice the neutral-well signal;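 also: 0% = median of the plate's neutral control wells and 100% = double that signal; a rise in the Bmi1 reporter signal indicates esBAF inhibition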

Reporter increase, inactive:
COc1ccc2oc(N)c(C=O)c(=O)c2c1 -2.61%
Cc1nc2cc(NCc3cccs3)ccc2n1C 35%
O=C(C[C@@H]1CC[C@@H](NC(=O)C2CC2)[C@H](CO)O1)NCc1ccncc1 -3.27%
COc1ccccc1S(=O)(=O)Nc1ccc2c(c1)C(=O)N(C)C[C@H](OC)[C@H](C)CN[C@H](C)CO2 -6.13%
Cc1cc(CN(C)C(=O)c2cc(COc3ccc(C)c(C)c3)on2)n[nH]1 13.8%
COc1ccc(NC(=O)N(C)C[C@H]2OCCCC[C@H](C)Oc3ccc(NS(C)(=O)=O)cc3C(=O)N([C@H](C)CO)C[C@@H]2C)cc1 3.29%
C[C@@H]1CN([C@H](C)CO)S(=O)(=O)c2ccc(C#CCN(C)C)cc2O[C@@H]1CN(C)C(=O)C1CCCCC1 -0.287%
COc1ccc(CNc2ncnc3ccccc23)cc1 -11.7%
O=C(Nc1n[nH]c(C(F)(F)F)n1)c1cccs1 -2.17%
CCCNC(=O)N1[C@H](CNC(C)=O)[C@@H](c2ccc(C3=CCCC3)cc2)[C@@H]1CO 2.55%
C[C@@H]1CN([C@H](C)CO)C(=O)c2cc(-c3ccccc3F)cnc2O[C@H]1CN(C)C(=O)NC1CCCCC1 -2.88%
Cc1nc2ccccc2c(-c2ccccc2)c1C(=O)c1ccccc1 -1.09%
COc1ccc(NC(=O)CCNC(=O)Cn2ccc3ccccc3c2=O)c(OC)c1 -7.83%
CCCNC(=O)N(C)C[C@H]1Oc2cc(-c3ccncc3)ccc2S(=O)(=O)N([C@H](C)CO)C[C@H]1C 0.442%
O=C(NCc1ccccc1)C1CCN(C(=O)Cc2ccccc2)CC1 1.43%
O=S(=O)(NCC[C@H]1CC[C@@H](NS(=O)(=O)c2cccc(Cl)c2)[C@@H](CO)O1)c1cccc(F)c1 8.34%
O=C(c1ccccc1)N1CC[C@H]2[C@H](CO)Nc3ccc(-c4ccc(F)cc4)cc3[C@H]21 -5.91%
COCc1nc2ccccc2n1Cc1ccccc1Br -3.15%
Oc1[nH]c2ccc(Br)cc2c1N=Nc1nn[nH]n1 6.07%
C[C@H](CO)N1C[C@H](C)[C@H](CN(C)S(=O)(=O)c2ccccc2)Oc2ccc(NC(=O)Cn3cnnn3)cc2C1=O 2.23%
O=C(NCCCn1ccnc1)c1cc(Br)c(Br)s1 -10.5%
O=C(Nc1ccccc1)c1ccccc1Br 22.5%
COc1cccc(-c2cnc3c(c2)C(=O)N([C@@H](C)CO)C[C@@H](C)[C@H](CN(C)C(=O)CN(C)C)O3)c1 4.59%
CO[C@@H]1CN(C)C(=O)c2cc(NC(=O)C3CCC3)ccc2OC[C@H](C)N(C(=O)CN(C)C)C[C@@H]1C -3.99%
CN(C)C(=O)CCc1ccc2c3c([nH]c2c1)[C@]1(C)[C@@H](C(=O)N2CCCCC2)C[C@H](CC(=O)NCCC2=CCCCC2)C(=O)N1CC3 8%
O=C(C[C@@H]1C=C[C@H](NC(=O)C2CCOCC2)[C@H](CO)O1)NCc1ccncc1 5.38%
O=C(Nc1ccccc1)Nc1ccc2c(c1)[C@@H]1C[C@@H](CC(=O)N3CCCCC3)O[C@H](CO)[C@@H]1O2 -0.639%
O=C(Nc1ccccc1N1CCOCC1)c1csc2c1CCCC2 2.6%
COc1ccc(OC)c(NC(=O)Cc2cccs2)c1 0.423%
CCC1([N+](=O)[O-])COC(c2ccc(C)cc2)OC1 (centres undefined) -1.7%
COc1ccc(NC(=O)Nc2ccc3c(c2)CC(=O)N([C@@H](C)CO)C[C@@H](C)[C@H](CN(C)C(=O)NC2CCCCC2)O3)cc1 3.44%
COc1cccc(NC(=O)CSc2nnc(Cc3ccc(OC)c(OC)c3)o2)c1 -6.14%
CCCN(C)C[C@H]1Oc2ncc(C#CC3CCCCC3)cc2C(=O)N([C@H](C)CO)C[C@@H]1C -4.47%
COc1cccc(-c2ccc3c(c2)O[C@@H](CN(C)Cc2ccncc2)[C@H](C)CN([C@H](C)CO)S3(=O)=O)c1 0.833%
C[C@@H]1CN([C@H](C)CO)C(=O)c2cc(Br)cnc2O[C@@H]1CN(C)C(=O)C1CC1 -3.93%
CN1CCN(S(=O)(=O)c2ccc(NC(=O)c3ccco3)cc2)CC1 7.27%
C[C@H](NC(=O)C[C@@H]1C=C[C@H](NC(=O)CN2CCOCC2)[C@H](CO)O1)c1ccccc1 -6.32%
COc1ccc(-n2c(SC)nc(O)cc2=O)cc1 -1.49%
COc1cccc(OC)c1C(=O)Nc1nnc(C(C)C)s1 4.44%
O=C(C[C@@H]1C[C@H]2c3cc(NS(=O)(=O)c4ccc(F)cc4)ccc3O[C@H]2[C@@H](CO)O1)NCc1ccccc1F 12.4%
COc1ccc(CN2C[C@@H](C)[C@H](OC)CN(C)C(=O)c3cc(NC(C)=O)ccc3OC[C@@H]2C)cc1 1.02%
CCNC(=O)[C@H]1[C@H](CO)[C@H]2Cn3c(ccc(/C=C/c4ccccc4)c3=O)[C@@H]1N2C(=O)C1CCC1 0.423%
COc1ccc(NC(=O)N(C)C[C@@H]2Oc3ccc(NC(=O)Cn4cnnn4)cc3C(=O)N([C@H](C)CO)C[C@@H]2C)cc1 1.18%
C/C=C/c1ccc([C@H]2[C@@H](CO)N(C(=O)CC)[C@H]2CN(C)C(=O)C2CC2)cc1 5.87%
O=C(Nc1ccc(OCCO)cc1)c1csc([C@H]2C[C@H](O)[C@@H](CO)O2)n1 0.832%
COc1ccc(C2CC(c3ccccc3)=NN2C(=O)CSc2nccc(=O)[nH]2)cc1 (centres undefined) 11.5%
CO[C@H]1CN(C)C(=O)c2ccc(NC(=O)c3cnccn3)cc2OC[C@@H](C)N(C(C)=O)C[C@H]1C -1.77%
CCOC(=O)C1(Cc2ccccc2C)CCCN(C(=O)CCc2c(C)noc2C)C1 (centres undefined) 4.36%
CCCNC(=O)[C@@H]1[C@@H](CO)[C@@H]2Cn3c(ccc(C4=CCCCC4)c3=O)[C@H]1N2CCC 2.73%
COc1ccc(C(=O)NC2=NCCS2)c(OC)c1 -5.27%
Cc1cc(NC(=O)c2cc3ccccc3o2)no1 20.5%
COc1ccc(Cc2nnc(NC(=O)c3cc(OC)c(OC)c(OC)c3)s2)cc1OC -8.39%
COc1ccc2nc(N3C(=O)C(O)=C(C(=O)c4ccco4)C3c3ccco3)sc2c1 (centres undefined) -10.8%
Cc1cc(NC(=O)c2ccc(F)cc2)ccc1NC(=O)c1ccco1 -3.11%
C=CCNC(=O)c1cc(-c2ccccc2O)on1 35.4%
CN1CCN(C(=O)C[C@H]2C[C@H]3c4cc(NC(=O)C5CCC5)ccc4O[C@H]3[C@H](CO)O2)CC1 1.39%
COc1ccc(NC(=O)Nc2ccc3c(c2)C(=O)N([C@@H](C)CO)C[C@@H](C)[C@@H](CN(C)C(=O)Nc2ccc(F)cc2)OCCCC[C@@H](C)O3)cc1 4.33%
COc1ccc(-c2cc(C(=O)NCCCN3CCOCC3)no2)cc1 -13.5%
Cc1cc(=O)c2ccc(NC(=O)c3ccccc3)cc2[nH]1 1.23%
Cc1ccc(C(=O)N2CCCc3ccccc32)c(Cl)c1 -0.356%
O=C(O)CSc1nnc(-c2ccc3c(c2)OCO3)n1-c1ccccc1 19.1%
O=c1cc(-c2ccccc2)[nH]c2cc(F)ccc12 7.27%
COc1ccc(C(=O)C2CCCN(C(=O)c3cc(C)on3)C2)cc1F (centres undefined) -6.1%

Reporter increase, active:
CCc1c(C)sc(NC(=O)c2cccs2)c1C(N)=O 57.1%
Cc1csc2nc(COC(=O)c3cccc(N(C)C)c3)cc(=O)n12 82.1%
Cc1cc(C(=O)NCCc2ccc(Cl)cc2)c(C)o1 55.1%
Cc1ccc(-c2nc3ccc(Cl)cn3c2Cc2ccccc2)cc1 44.1%
O=C(CN1CCCCCC1)Nc1ccc(Br)cc1Br 56.9%
Cc1ccc2nc(/C(C#N)=C\c3ccc(OC(=O)c4cccs4)cc3)[nH]c2c1 113%
CN(C)S(=O)(=O)c1ccc2oc(SCC(=O)Nc3ccccc3F)nc2c1 56%
Cc1ccc(Cc2nc(-c3cccc(C)c3)no2)cc1 60.8%
CN(C)C(=O)CCc1ccc2c3c([nH]c2c1)[C@]1(CCc2ccccc2)[C@@H](C(=O)N2CCCCC2)C[C@H](CC(=O)NCCC2=CCCCC2)C(=O)N1CC3 67.9%
Cn1c(=NC(=O)C2CC2)sc2cc(F)cc(F)c21 62%
O=C(c1cc(-c2ccc(Cl)cc2)on1)N1CCN(c2ccccc2)CC1 60.8%
Cc1nn(-c2ccccc2)c(Cl)c1/C=N/NC(=O)c1nn(C)cc1[N+](=O)[O-] 52.5%
CO[C@@H]1CN(C)C(=O)c2cc(NC(=O)Nc3ccc4c(c3)OCO4)ccc2OC[C@@H](C)NC[C@@H]1C 73.2%
CCn1c(=N)n(CC(=O)c2cccc(OC)c2)c2ccccc21 64.8%
COc1cc(OC)cc(-c2cc3ccc(F)cc3cn2)c1 58.7%
O=C(NCCC1=CCCCC1)c1ccc(-n2cncn2)cc1 42.2%
